One may read the % Inhibition as the drop in the measured response relative to a control, in per cent.

The campaign covered roughly 150,000 compounds. About 540 (0.36%) showed an effect of 50% or more. For the sample, strong results were picked, then their nearest neighbours and some compounds at random.

The test has as its system Plasmodium falciparum. Kind of test: Primary screen in NF54 nanoGlo assay, in single point, at 2uM, 72h; a lower Z score goes with more inhibition. The test is classed as functional, Erythrocyte. Conditions: timepoint 72 hour.
In the case of `O=C(Cc1ccc2[nH]c(=O)[nH]c2c1)N1CCOC[C@@H]1CC1CCC1`, the “% Inhibition” value is 2% and the Z score is on record as -0.19.

As to `C[C@@H](c1cccnc1)N(C)Cc1nc2c(s1)CCC2`, the “% Inhibition” value is reported as -18% and the Z score is recorded as 3.45.

In the case of `Cc1ccc(-c2cc(C(=O)N(Cc3cccs3)[C@H]3CCS(=O)(=O)C3)no2)cc1F`, the “% Inhibition” value amounted to -11% and the Z score was 2.15.

As to `Fc1ccc(COc2cccc(CNCCN3CCOCC3)c2)cc1`, the “% Inhibition” value is 33% and the Z score is 1.13.

As to `Nc1ccc(-c2ccc(NC3CCCC3)nn2)cn1`, the “% Inhibition” value is -16% and the Z score worked out at 1.48.

As to `COc1cccc(OC2CN(C[C@H]3COc4ccccc4O3)C2)c1`, the “% Inhibition” value is reported as 3% and the Z score is reported as -0.59.

For `CC(CN1CCC(N2CCOCC2)C1)c1cccc(Cl)c1` (stereo unspecified), the “% Inhibition” value turned out to be 5% and the Z score is recorded as -0.64.

`Cn1cncc1CCN1CCC[C@H](NC(=O)OC(C)(C)C)C1`: the “% Inhibition” value is given as -12% and the Z score came out at 1.84.

Take `Cc1cc(S(=O)(=O)N(CCN(C)C)C2CCN(C)CC2)c(C)o1`: the “% Inhibition” value is on record as -16% and the Z score is on record as 1.43.

On to `CN(Cc1ccsc1)C(=O)c1cc2ccccc2[nH]1`, for which the “% Inhibition” value is reported as 58% and the Z score is given as -6.32.

As to `COc1ccc(CC(=N)Nc2cc3cc(OC)c(OC)cc3c(Cc3ccc(OC)c(OC)c3)n2)cc1OC`, the “% Inhibition” value is given as 85% and the Z score is -9.78.

With `Cc1onc(-c2ccccc2Cl)c1C(=O)NCC1(c2ccc(F)cc2)CCOCC1`, the “% Inhibition” value came to -13% and the Z score is recorded as 2.28.

`CN1CCC(N2CCC(CN(Cc3ccncc3)Cc3c(F)cccc3Cl)CC2)CC1`: the “% Inhibition” value was 98% and the Z score is reported as -9.12.

`COc1nc(-c2cccc(C(=O)NCC3CCOCC3)c2)ncc1F`: the “% Inhibition” value was determined as 70% and the Z score was -12.03.

On to `O=C(N[C@H]1CCc2[nH]c3ccc(Br)cc3c2C1)c1ccc(Cl)c(Cl)c1`, for which the “% Inhibition” value is recorded as -9% and the Z score stood at 1.26.

Consider `Cc1ccc(Cl)cc1N1CCN(C(=O)N2CCC(C)CC2)CC1`, for which the “% Inhibition” value is recorded as 0% and the Z score is given as -0.01.

`COc1cc2ncc3c(-c4ccccc4)n[nH]c3c2cc1OC`: the “% Inhibition” value is 9% and the Z score came to -0.99.

Consider `CCc1nn(C)c(OC)c1CNC(=O)N[C@@H]1Cc2ccccc2[C@H]1O`, for which the “% Inhibition” value was -13% and the Z score amounted to 1.27.

In the case of `Cn1c(COc2ccccc2C(N)=O)nnc1-c1ccc(Cl)cc1`, the “% Inhibition” value is reported as 3% and the Z score was found to be -0.35.

`COc1cc(NC(=O)N2Cc3cn[nH]c3CC(C)(C)C2)c(C)c(OC)c1`: the “% Inhibition” value was 13% and the Z score turned out to be -1.52.

As for `Cn1c(=O)c2c(-c3ccc(Cl)cc3)n(-c3cccc4cccc(N)c34)cc2n(C)c1=O`, the “% Inhibition” value was 96% and the Z score was -11.21.

As to `Cn1nccc1[C@@H](O)CNC(=O)C1(c2cccnc2)CC2(CCC2)C1`, the “% Inhibition” value is reported as -8% and the Z score is reported as 1.59.

`Cc1c(C(=O)O)nn(-c2ccc(F)cc2)c1Oc1ccc(NC(=O)CC(C)C)cc1S(=O)(=O)NCC(C)C`: the “% Inhibition” value is -16% and the Z score is reported as 1.93.

For `NC(=O)CC(=O)Nc1ncc(-c2ccccc2F)s1`, the “% Inhibition” value is listed as 4% and the Z score came to -0.56.

In the case of `CCCN(CC(=O)N(Cc1ccco1)C[C@H]1CCCO1)C(=O)c1ccc(C)cc1`, the “% Inhibition” value is -8% and the Z score turned out to be 1.14.

`CC(C)Cn1cccc(C(=O)Nc2cn(C)nc2-c2ccco2)c1=O`: the “% Inhibition” value was -9% and the Z score is 1.12.

For `Cc1ccc([C@H]2C=NN(c3ccc(Br)cc3)C2=O)cc1`, the “% Inhibition” value is reported as 76% and the Z score is on record as -2.14.

Take `NC(=NCc1ccc(Cl)cn1)N1CCN(c2nccs2)CC1`: the “% Inhibition” value was -4% and the Z score was 0.42.

Regarding `O=C(c1ccc(-c2cn(-c3ccccc3)cn2)cc1)N1CCOC[C@@H](O)C1`, the “% Inhibition” value was 5% and the Z score is reported as -0.8.

Regarding `Cc1ccncc1CN(C)C(=O)[C@]1(O)CCc2cc(Br)ccc2C1`, the “% Inhibition” value was found to be -5% and the Z score was 1.08.

With `COc1ccc2c(c1)OC13CCN(C)CC1C2C(C(=O)c1ccccc1OC)C(=O)N3` (stereo unspecified), the “% Inhibition” value turned out to be 58% and the Z score is -6.85.

In the case of `O=c1nc2n(nc1-c1ccccc1)C1(CCCCC1)Nc1ccccc1-2`, the “% Inhibition” value is -10% and the Z score turned out to be 1.25.

As for `COc1ccc2c(O)cc(-c3ccccc3)nc2c1`, the “% Inhibition” value worked out at 37% and the Z score is -0.12.

Take `Cc1ccc(S(=O)(=O)c2c(NS(=O)(=O)c3ccccc3)n(CCc3ccccc3)c3nc4ccccc4nc23)cc1`: the “% Inhibition” value worked out at 99% and the Z score is -11.17.

Consider `Cc1c(C(=O)NC2CCN(c3ccc(=O)n(C)n3)CC2)cc(-c2ccc(F)cc2)n1C`, for which the “% Inhibition” value is listed as -5% and the Z score is reported as 0.6.

As to `CC1(C)C2CCC(C2)C1CC1OCC(C[N+]2(Cc3ccccc3)CCCCC2)O1` (stereo unspecified), the “% Inhibition” value is on record as -7% and the Z score is listed as 1.37.

On to `C[n+]1ccccc1/C=C/c1c[nH]c2ccccc12`, for which the “% Inhibition” value is given as 91% and the Z score is on record as -8.06.

In the case of `c1ccc2oc(-c3nc(C4CC4)n[nH]3)cc2c1`, the “% Inhibition” value was -12% and the Z score is recorded as 1.37.

In the case of `CC[C@@H](c1nc(-c2ccc(-n3nc(C)cc3N)cc2)no1)n1cccn1`, the “% Inhibition” value is -2% and the Z score is 0.32.

In the case of `COc1ccc(C2=C[C@@H](c3ccc(F)cc3)n3ncc(C(=O)Nc4ccc(C)cc4)c3N2)cc1`, the “% Inhibition” value came to 2% and the Z score was -0.16.

With `CN(Cc1ccccc1)C(=O)c1nc2ccccc2s1`, the “% Inhibition” value is -10% and the Z score is given as 1.35.

Take `CC[C@H]1CCCCCN1C(=O)c1ccnc(OC2CCC2)c1`: the “% Inhibition” value is -5% and the Z score turned out to be 0.5.

As to `COc1ccc([C@@H]2C=C(c3ccc(Cl)cc3)N=C3NC(N4C(=O)c5ccccc5C4=O)=NN32)cc1`, the “% Inhibition” value was -6% and the Z score was determined as 0.61.

The values are drawn from ChEMBL document CHEMBL4888484, “Replenishing the malaria drug discovery pipeline: Screening and hit evaluation of the MMV Hit Generation Library 1 (HGL1) against asexual blood stage Plasmodium falciparum ,using a nano luciferase reporter read-out” (2022).
